Hits are enriched below; roughly 12% of the tested compounds scored in any of these assays.
G9a inh: G9a (human) methyltransferase inhibition | Q96KQ7 | G9a H3K9 monomethylation, AlphaScreen, 2 h | Potency, µM (top dose mostly 102 µM), inactives show at the top dose activity, negative = inhibition, most hits filed as inhibitors | 350,000 tested, 8.8% active | AID 504332; also: % is scaled to controls: 0 for no effect and ±100 for the full control effect; nearly all actives have a fitted effect of over 75% in size
Target sequence (Q96KQ7 913-1193 limits assumed): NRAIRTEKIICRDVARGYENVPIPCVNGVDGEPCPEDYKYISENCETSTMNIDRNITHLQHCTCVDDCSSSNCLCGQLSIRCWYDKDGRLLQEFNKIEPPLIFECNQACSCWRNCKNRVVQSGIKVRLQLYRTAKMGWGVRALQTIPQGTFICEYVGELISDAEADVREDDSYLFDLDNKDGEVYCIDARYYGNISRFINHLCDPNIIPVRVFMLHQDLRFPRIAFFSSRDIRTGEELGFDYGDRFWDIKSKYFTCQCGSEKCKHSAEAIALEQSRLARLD
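Quantitative HTS format: methyltransferase activity on a biotin-tagged H3K9 peptide is measured by AlphaScreen, using a rabbit anti-monomethyl-H3K9 antibody with streptavidin donor and anti-IgG acceptor beads. Final levels are 20 nM enzyme, 500 nM peptide, 20 uM SAM; 2 h RT.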
JMJD2A Tudor: inhibitors of human JMJD2A Tudor domain; AlphaScreen JMJD2A-Tudor / H3K4me3 peptide binding; Potency, µM (titrated, usually from 114 µM), for inactives: at the top dose activity change, negative = inhibition, most hits filed as inhibitors; 390,000 tested, 4.4% active; AID 504339; also: % is scaled to controls: 0 for no effect and ±100 for the full control effect; nearly all actives have a fitted effect of over 50% in size
Sfp PPTase inh: inhibitors of Bacillus subtilis Sfp phosphopantetheinyl transferase; Biochemical Sfp PPTase activity, qHTS; Potency, µM, for inactives: largest response in the series, negative = inhibition, most hits filed as inhibitors; 310,000 tested, 3.5% active; AID 1490;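 also: the enzyme is Sfp with the accession as filed and its product quenches rhodamine fluorescence; 0% = enzyme reaction without inhibitor and -100% = no enzyme wells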
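Fluorescence-quenching assay: 15 nM Sfp-PPTase preincubated 15 min at room temperature with compound, then 5 uM rhodamine-CoA and 12.5 uM BHQ-2-labelled YbbR peptide added. Fluorescence (ex 525/em 598 nm) read at start and after 30 min; difference gives rate.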
HP1b chromo inh: HP1-beta chromodomain-methylated histone interaction inhibition | Potency, µM (titrated, usually from 114 µM), for the others: at the highest dose activity change, negative = inhibition, actives largely listed as inhibitors | 390,000 tested, 0.56% active | P83916 | AlphaScreen HP1-beta / biotin-H3K9me3 peptide binding | AID 540317; also: nearly all actives have a fitted effect of over 70% in size
Target sequence (P83916 whole entry, looked up): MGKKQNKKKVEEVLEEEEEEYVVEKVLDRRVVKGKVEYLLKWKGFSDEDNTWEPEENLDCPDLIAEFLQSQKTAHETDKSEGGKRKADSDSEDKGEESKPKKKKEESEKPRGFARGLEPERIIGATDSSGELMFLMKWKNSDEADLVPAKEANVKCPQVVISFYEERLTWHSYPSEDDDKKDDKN
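Compound inhibition of the preformed complex between 50 nM HP1-beta and 50 nM biotinylated H3K9me3 peptide was read by AlphaScreen. Buffer was PBS pH 7.4 with 0.01% Tween-20. Incubations ran 30 min at room temperature, with 10 ug/mL donor/acceptor beads.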
PLK1 PBD block: blocks phosphopeptide binding to human PLK1 polo-box domain. 360,000 tested, 2.8% active. P53350. Potency, µM, without a hit: max response, negative = inhibition, most hits filed as inhibitors. Plk1 PBD binding of FITC phosphopeptide, fluorescence polarization; also: series mostly up to about 57 µM; % is scaled to controls: 0 for no effect and ±100 for the full control effect; nearly all actives have a fitted effect of over 65% in size
BAZ2B inh: inhibitors of human BAZ2B bromodomain. 360,000 tested, 4.4% active. AID 504333. Q9UIF8. AlphaScreen BAZ2B-H3K14Ac peptide displacement. Potency, µM (titrated, usually from 114 µM), for inactives: top-dose activity change, negative = inhibition, usual class: inhibitors; also: % is scaled to controls: 0 for no effect and ±100 for the full control effect; nearly all actives have a fitted effect of over 60% in size
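Compounds, titrated to a top concentration of 110 uM, were incubated 30 min at room temperature with preformed BAZ2B/acetyl-K14 H3 peptide complex (50 nM each). Proximity signal was measured by AlphaScreen after 20 min with beads.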
Numbers without * were called inactive; u = inconclusive; x = not tested or not shown; [ ] = dose if it differs, or a comment. Calls follow the shape of the dose curve; as a rule, active = well fitted curve in the direction sought with a large enough effect; inconclusive = small, poorly fitted or top-dose-only effect, or another doubt; inactive = no such curve, though single readings can be large; an effect the other way counts as inactive or inconclusive. Potency is read from the fitted curve at half-maximal effect.

SMILES | G9a inh | JMJD2A Tudor | Sfp PPTase inh | HP1b chromo inh | PLK1 PBD block | BAZ2B inh
CCOC(=O)c1nn(-c2ccccc2C)c(=O)cc1OCC(=O)N1CCN(c2ccccc2)CC1 | -20% | -26% | x | 7% | -6% | -32%
CCN(CC)c1ccc(/C=c2/sc3nnc(-c4ccccc4C)n3c2=O)cc1 | -44% | -23% | -6% | 4% | -26% | -29%
CCOc1ccc(NC(=O)CN(C)C(=O)c2ccc(OCC(=O)N3CCOCC3)c(OC)c2)cc1OCC | x | -6% | x | 31% | 3% | x
Cc1ccc(NC(=O)Cc2c(C(=O)O)n(C)c3ccccc23)cc1F | -1% | 45µM* | 9% | -21% | 24µM* | -2%
CCn1c(=O)c(C(=O)NCc2ccccc2)c(O)c2ccccc21 | x | 88% | -9% | 160% | -11% | 51%
Cc1nnc(NCc2ccc(F)cc2)c2c1nnn2Cc1ccccc1Cl | -3%[59 µM] | -8% | x | 39% | x | 3%
COC(=O)c1cccc(C23CC4(C2)[C@H](CN(CC2CCCCC2)[C@@H]4c2ccccc2)C3c2ccc(C(F)(F)F)cc2)c1 (stereo not given in full) | x | x | 15% | x | x | x
O=C(Cn1cc2c(n1)CCCCC2)NCc1ccccc1 | 9% | -25% | 1% | 5% | 30µM* | -7%
Fc1cccc(Cl)c1/C=N/Nc1ccccn1 | -11% | -8% | 8% | 28% | -24% | -12%
Nc1cc(S(=O)(=O)N2CCOCC2)ccc1N1CCOCC1 | x | -11% | x | 31% | -7% | x
CCOC(=O)N1CCN(C(=O)C2CCN(CC3CCCCC3)CC2)CC1 | 35µM* | 8.9µM* | 11% | -14% | 10% | -26%
O=C(CCCC(=O)NCc1ccc(F)cc1)NCc1ccc(F)cc1 | 21% | -31% | 13% | -30% | 24µM* | -13%
CC1CC=C2C(C#N)=C(N)C(C#N)(C#N)C(c3cccs3)C2C1 (stereo not given) | 40µM* | -17% | -18% | 46% | 27µM* | 3%
COc1ccccc1CNC(=O)c1ccc(N2CCCC2)c(NC(=O)NCCC(C)C)c1 | 12%[59 µM] | -11% | x | 19% | x | -17%
CCCCNc1ccc(C(CC(N)=O)NC(=O)Cc2cccc3ccccc23)cc1[N+](=O)[O-] (stereo not given) | -8%[12.7 µM] | -11% | 16% | 33% | -3% | 15%
COc1cc(CN2CCC(C(=O)NCCC(C)C)CC2)ccc1OCc1ccccc1 | 50µM* | 28µM* | 10% | u | 6% | -37%
O=C(O)CCCNc1ccc(S(=O)(=O)Nc2ccccc2C(=O)O)cc1C(=O)O | 50µM* | -34% | 22% | 8% | 1% | u
O=C(O)CCCC(=O)NCc1c(Cl)cccc1Sc1ccc(Cl)cc1 | x | -8% | 79µM* | 18% | -1% | 3%
O=C(O)c1ccc(/C=C2\SC(=S)N(Nc3ccccc3)C2=O)cc1 | 50µM* | -23% | -24% | -5% | 21µM* | u
COc1ccc2c(c1OC)C(=O)N1c3ccccc3N=C(c3ccc([N+](=O)[O-])cc3)CC21 (stereo not given) | u | u | 20µM* | -7% | 0% | 8%
CCOc1ccc(NC(=O)Cn2cc(C(=O)c3ccc(F)cc3)c(=O)c3cc4c(cc32)OCCO4)cc1 | 6%[59 µM] | -18% | x | 11% | x | -4%
CS(=O)(=O)N1CCN(C/C=C/c2ccccc2)CC1 | u | -2% | 18% | 43% | -6% | -11%
COc1ccc(NC(=O)c2ccco2)cc1NC(=O)c1cc(Br)ccc1Cl | -2%[59 µM] | -25% | x | 4% | x | -6%
Cc1ccc(-c2nc(C(=O)NCc3ccc(Cl)cc3)c3n2CCCCC3)cc1 | 6%[59 µM] | -7% | x | 16% | x | 4%
COC(=O)c1ccc(Cn2cc([N+](=O)[O-])cn2)cc1 | -2% | 1% | 18% | 28% | -4% | -15%
SMILES | G9a inh | JMJD2A Tudor | Sfp PPTase inh | HP1b chromo inh | PLK1 PBD block | BAZ2B inh
CC(=O)c1ccc(NC(=O)CCc2c(C)nn(-c3ccc(N4CCCCC4)nn3)c2C)cc1 | -2%[59 µM] | u | x | 34% | x | u
Cc1ccccc1CSc1cn(CC(=O)N2CCCCC2)c2ccccc12 | 9%[59 µM] | 4% | x | 55% | x | -14%
O=C(/C=C/c1ccco1)N1CCc2ccccc21 | 40µM* | -18% | u | 7% | -7% | x
CSc1ccc(/C=C/C(=O)c2ccc(O)cc2)cc1 | u | u | 79µM* | -19% | -20% | -39%
Cc1ccc(S(=O)(=O)Cc2ccc(C(=O)N3CCN(Cc4ccccc4)CC3)o2)cc1 | 45µM* | x | -15% | x | x | 50µM*
O=C1/C(=C/c2ccncc2)SC(=S)N1Nc1ccccc1 | 32µM* | u | u | u | 5.3µM* | u
CCN1C(=O)[C@@H]2C(C(=O)c3cnccn3)=NN[C@@H]2C1=O | x | 45µM* | -15% | -2% | -23% | -14%
COCCSc1ccccc1C(=O)N1CCOCC1 | u | -10% | 79µM* | 24% | u | -7%
CCS(=O)(=O)c1ccc2oc(SCC(=O)NC34CC5CC(CC(C5)C3)C4)nc2c1 | -10% | -12% | -4% | 19% | -4% | 56µM*
CN(C)CCNc1oc(-c2ccc(COc3ccc(Cl)cc3)o2)nc1C#N | u | 40µM* | x | -13% | x | u
Cc1ccc(-n2c(=O)c3ccccc3n(CC(=O)Nc3cccc(C(F)(F)F)c3)c2=O)cc1 | -5%[59 µM] | -14% | x | 33% | x | -16%
O=C(OCc1cc(=O)n2c(n1)sc1ccccc12)c1cccc(O)c1 | -4%[59 µM] | 35µM* | -10% | u | u | -45%
CCN(CC)CCNC(=O)Cn1ncc2c3ccccc3n(Cc3ccc(Cl)cc3)c2c1=O | 12%[59 µM] | -21% | x | 38% | x | -20%
Cc1cc(C)n2nc(C(=O)Nc3nnc(C4CC4)s3)nc2n1 | u | 8.9µM* | 50µM* | -14% | -8% | -4%
c1nc(NCCc2cnc[nH]2)c2ccc(-c3ccc4c(c3)OCO4)cc2n1 | x | 79µM* | x | x | x | x
CCOc1ccc(C(c2c(O)nc(SC)n(C)c2=O)c2c(O)nc(SC)n(C)c2=O)cc1 | 11µM* | -16% | u | 45% | 12µM* | -5%
COc1ccc(C(=O)Nc2ccc(Nc3ccccc3)cc2)cc1[N+](=O)[O-] | u | 35µM* | 12% | u | -11% | u
CCN(CC)c1ccc(/C=C(\C#N)c2nc(-c3cccs3)c(NC(C)=O)s2)cc1 | 10µM* | x | u | x | x | 20µM*
COC(=O)C(C)Sc1nnc(Cc2cc(=O)[nH]c(=O)[nH]2)n1-c1ccc(Cl)cc1 (stereo not given) | u | x | -9% | x | x | -22%
O=C(O)CN1C(=O)C2C3CC(C2C1=O)C1C(c2ccc(F)cc2)c2sc(=O)[nH]c2SC31 (stereo not given) | 45µM* | -13% | 45µM* | 14% | u | 2%
N#C/C(=C/c1ccc(Sc2nc3ccccc3[nH]2)o1)c1cccc(Br)c1 | u | -19%[11.4 µM] | 19% | 49% | -17% | 8%
CC(=O)OC[C@@H]1O[C@@H](O/N=C2/C[C@@H](O)[C@@H](O)[C@@H]3[C@@H]4C(=O)N(C(C)(C)C)C(=O)[C@H]4CC[C@@H]23)[C@H](OC(C)=O)[C@H](OC(C)=O)[C@@H]1OC(C)=O | x | x | 15% | x | x | x

Compound activity: PubChem BioAssay, National Center for Advancing Translational Sciences (NCATS)
